# Shiga toxin inh: Shiga toxin inhibition; Vero cells, Shiga toxin protein synthesis inhibition reporter; inhibition, % at 38.7 µM; actives 9.2% (n = 290,000); in the data active = inhibition mostly above about 28%, no sharp cut-off; inactive = mostly below about 43%; also: 0% is about no effect
# MARV entry inh: inhibitors of Marburg virus binding or cell entry | Marburg virus pseudotyped entry inhibition, cell reporter | Potency, µM (doses to about 37.8 µM), inactives show top-dose activity change, negative = inhibition, hits mostly inhibitors | actives 1.8% (n = 300,000); calls by dose curve; tested in HEK293 cells; also: potency is read from the fitted curve at half-maximal effect; % is scaled to controls: 0 for no effect and ±100 for the full control effect
# Lassa entry inh: blocks Lassa virus binding to or entry into cells | AID 540256 | Lassa virus pseudotype entry inhibition, cell reporter | actives 1.2% (n = 300,000) | Potency, µM (titrated, usually from 37.9 µM), inactives show at the highest dose activity change, negative = inhibition, hits mostly inhibitors; calls by dose curve; tested in HEK293 cells; also: potency is read from the fitted curve at half-maximal effect; % is scaled to controls: 0 for no effect and ±100 for the full control effect; nearly all actives have a fitted effect of over 50% in size
# FMDV inh: blocks foot and mouth disease virus; Potency, µM (top dose mostly 57.9 µM), without a hit: top-dose activity change, negative = inhibition, most hits filed as inhibitors; FMDV antiviral cell-based qHTS; actives 1.2% (n = 410,000); calls by dose curve; tested in HEK293T cells; also: read-out not given here; potency is read from the fitted curve at half-maximal effect; % is scaled to controls: 0 for no effect and ±100 for the full control effect; nearly all actives have a fitted effect of over 45% in size
# CHX counter: counter-screen hit for Shiga toxin inhibitors, cycloheximide; max response, %; cell reporter, cycloheximide protein synthesis inhibition counterscreen; actives 12% (n = 300,000); in the data active = max response mostly above about 13%, no sharp cut-off; inactive = mostly below about 14%; also: read at 38.3 µM for the half of the compounds with a filed dose; 0% is about no effect
# HCV inhibitor: inhibitors of hepatitis C virus infection. Huh7.5.1 HCVcc-Cre infection, luciferase reporter, 44 h. Potency, µM (highest dose often 41.8 µM), inactives show top-dose activity change, negative = inhibition, hits mostly inhibitors. actives 3.4% (n = 340,000); active = well fitted inhibition curve with a large enough effect; inconclusive = small, poorly fitted or top-dose-only effect, or another doubt; inactive = no such curve, though single readings can be large or run the other way; also: potency is read from the fitted curve at half-maximal effect; % is scaled to controls: 0 for no effect and ±100 for the full control effect
#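 After 44 h co-culture of compound, cells and HCVcc-Cre (~0.5 moi), substrate is added for 15 min at room temperature and luciferase measured over 15 sec. Cells were seeded at 1,000/well and pre-cultured 4 h.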
# Active calls of the source: *; ? = inconclusive; / = no result shown; ! = not active in a repeat; [ ] = dose if it differs, or a comment. A selection: hits, their analogues and other compounds. The true share with any hit is near 13%.
SMILES,Shiga toxin inh,MARV entry inh,Lassa entry inh,FMDV inh,CHX counter,HCV inhibitor
COC(=O)c1ccccc1C(=O)N1CCCC(CNC(=O)c2ccc(F)cc2)C1 (stereo not drawn),4.0,15.8%[46.1 µM],23.7%[46.1 µM],10.3%,11.5*,10.5%
Cc1oc2ccc(OCc3ccccc3Cl)cc2c1C(=O)O,-2.8,/,/,7.5%,-1.4,19.9%
O=C(CN1C(=O)S/C(=C\c2ccccc2)C1=O)NC1CCS(=O)(=O)C1 (stereo not drawn),9.7,-19.8%[46.1 µM],23.4%[46.1 µM],7.9%,1.0,-7.6%
Cc1ccc(S(=O)(=O)N2CCN(c3ncnc4sccc34)CC2)cc1,-7.6,/,/,?,-2.6,6.31µM*
Cc1cccc(NC(=O)N2CCC(n3c(C)nc4cccnc43)CC2)c1,/,/,6.7%[46.1 µM],0.0%,/,/
O=C(CSc1nc2c(c(C(F)(F)F)n1)CCc1ccccc1-2)NCc1ccco1,-8.6,-25.2%,-24.8%,-20.3%,0.7,?
COc1ccc(S(=O)(=O)N2c3cc(Cl)ccc3Oc3nc4ccccc4nc32)cc1,50.4*,-9.8%,-8.0%,68.9%,17.1,?
Cc1cc(C=C2C(=O)CCCC2=O)c(C)n1-c1ccccc1,10.0,-8.6%,7.1%,-24.2%,16.1*,5.8%
CCN(CC)Cc1c(O)ccc2c(=O)c(-c3ccc4c(c3)OCCO4)coc12,14.7,3.4%,-3.5%,-23.7%,5.5,?
CC(C)(C)C1CCCCC1NC(=O)c1ccncc1 (stereo not drawn),8.8,-4.9%[46.1 µM],5.5%[46.1 µM],12.1%,0.2,16.7%
CCN(Cc1ccccc1)S(=O)(=O)c1ccc2c(c1)CC(C)N2C(=O)C1CCC1 (stereo not drawn),/,/,2.82µM*,-19.8%,/,/
COc1cccc(NC(=O)[C@@H]2CCCN2C(=O)[C@@H]2Cc3ccccc3CN2C(=O)OC(C)(C)C)c1,51.8,/,/,16.0%,20.3*,-0.2%
C=CCc1cc(OC)ccc1OCCOCCC(C(=O)OCC)C(=O)OCC,-9.2,-5.4%,-15.8%,-11.8%,-4.1,11.6%
COc1ccc(Cn2c(O)c(/C=N/NC(=O)c3ccncc3)c(=O)[nH]c2=O)cc1,-6.1,9.3%[46.1 µM],2.1%[46.1 µM],-16.1%,-3.0,-2.4%
O=C(COc1ccccc1Cl)Nc1nc(-c2cccs2)cs1,3.0,-3.5%,-6.6%,-3.4%,12.9,?
Cc1cccc(C)c1NC(=S)N/N=C1\CC2CC=CC12 (stereo not drawn),20.5,-18.4%[46.1 µM],8.0%,?,-1.1,2.6%
CC(=O)c1c(C)[nH]c(C(=O)NCCc2ccc(Cl)cc2)c1C,36.1,/,/,5.1%,15.6*,-14.6%
Cc1ccc(-c2nonc2NC(=O)c2ccco2)cc1,-5.3,/,/,-7.5%,8.4,10.0%
Cc1ccc(N=Nc2c(O)c3ccccc3[nH]c2=O)c(S(=O)(=O)N(C)C)c1,42.8*,-9.5%,/,/,38.1*,/
Cc1ccc(-n2nc(CO)c(C(=O)NCCC(C)C)n2)cc1C,/,-5.0%[46.1 µM],27.0%[46.1 µM],-5.1%,/,/
Cc1cccc(NC(=S)N2CCN(S(=O)(=O)c3ccccc3)CC2)c1,-6.2,5.3%[46.1 µM],?,0.5%,-0.8,-5.5%
CCc1ccc2oc(C(=O)Nc3nonc3C)c(C)c2c1,106.0*,/,/,-34.5%,35.9*,?
C/C(=N/N1CCN(c2ccccn2)CC1)c1cccc([N+](=O)[O-])c1,21.7,10.8%,?,0.0%,14.7*,0.2%
CC(=O)c1cccc(Nc2cc(C)nc3c(C)cc(C)cc23)c1,1.3,?,-10.9%,-18.7%,-2.7,-19.8%
CCC(=O)C1CCCN(C(=O)CCc2nnc(C3(c4ccc(Cl)cc4)CCC3)o2)C1 (stereo not drawn),79.9*,-8.1%,?,4.4%,57.1*,-11.3%
SMILES,Shiga toxin inh,MARV entry inh,Lassa entry inh,FMDV inh,CHX counter,HCV inhibitor
Cc1ccc(Cl)cc1N1CCN(C(=O)C2CCN(c3nnc(-n4cccc4)s3)CC2)CC1,-1.4,/,/,?,-1.3,12.6µM*
O=C(O)c1cccc(-c2nnn(Cc3ccccc3)n2)c1,63.2*,?,?,-10.3%,69.6*,15.0%
CC(C)(C)C(=O)NC(=S)NNC(=O)c1ccc(-c2ccccc2)cc1,-8.2,/,/,-13.6%,-1.9,6.31µM*
C[C@@H]1O[C@@H](O[C@H]2C[C@@H](O)[C@]3(CO)[C@H]4[C@H](O)C[C@]5(C)[C@@H](C6COC(=O)C6)CC[C@]5(O)[C@@H]4CC[C@]3(O)C2)[C@H](O)[C@H](O)[C@H]1O (stereo partly drawn),-23.7,?,1.64µM*,?,-8.6,1µM*!
O=C(NCCOc1ccccc1)c1ccccc1Cl,55.4*,?,?,4.6%,43.3*,1.3%
CCCc1cc(NC(=O)CCl)n(-c2ccccc2)n1,-6.5,?,?,?,10.6,22.4µM*
O=[N+]([O-])c1cc(N=Nc2ccc3ccccc3c2)ccc1O,/,/,/,11.7%,13.5*,-1.8%
